# Reference: PubChem BioAssay AID1259415 (National Center for Advancing Translational Sciences (NCATS), 2018)
# Values joined by “and” are separate entries in the source; they are usually repeats but may differ in a detail not shown here. Equal entries are not always repeated. Among all 410,000 compounds or so, about 18,000 (4.4%) were called active. Inconclusive results (about 7%) are left out. No stated cut-off is given here; in the data, active means activity change below about -60%; inconclusive means no clear call, values can overlap the other calls; inactive means above about -39%. Only a selection was taken, and actives are over-represented in it overall.
# Experiment: qHTS Assay for inhibitors of the human cytomegalovirus (HCMV)
# Settings: HFF cells, HCMV-luciferase reporter, 72 h; at 57.5 µM; hits give low values
# How it was run: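 Two compound doses tested in HFFs infected with HCMV-luciferase, MOI 1 PFU/cell, 72 h at 37C. Lysate luminescence read with OneGlo; data normalized against buffer-only and 10uM Salinomycin inhibitor controls.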
# On the % scale 0 is the no-effect control and ±100 the full control effect.
row,SMILES,"activity change, negative = inhibition"
1,C[C@]12CC[C@H](O)CC1=CCC1C2CC[C@@]2(C)C1CC[C@@H]2NC(=O)CCC(=O)O (stereo partly specified),-2.14% (inactive)
2,Cc1ccccc1CS(=O)(=O)CC1Nc2ccc(C(=O)NCc3ccc(Cl)cc3)cc2NC1=O (stereo unspecified),2.23% (inactive)
3,COc1cccc(-n2cc(C(=O)NCc3cccc(Cl)c3)c3ccccc3c2=O)c1,-23.6% (inactive)
4,COc1cccc(/C=N/Nc2cc(C)nc(-c3ccccc3O)n2)c1O,-95.8% (active)
5,COc1cc(NC(=O)Nc2ccc(C)cc2)cc([N+](=O)[O-])c1,-63.5% (active)
6,N#Cc1ccc(CSc2nnc(-c3ccccn3)n2-c2ccc(Cl)cc2)cc1,-9.16% (inactive)
7,COc1ccccc1NC1=NC(c2ccc(Cl)cc2)N=C(N)N1 (stereo unspecified),-75.4% (active)
8,CCCCOC(=O)/C(C#N)=C/c1ccc(-c2cccc(C(F)(F)F)c2)o1,-3.64% (inactive)
9,CCOC(=O)c1ccc(N2C(=O)c3n[nH]c(C)c3C2c2ccc(O)c(OC)c2)cc1 (stereo unspecified),-24.9% (inactive)
10,Cc1ccc(C)c(N2CCN(C(=O)Cn3ncc4c(=O)oc5ccc(C)cc5c43)CC2)c1,4.14% (inactive)
11,CC(C)CC(=O)NCC(c1ccc2c(c1)OCO2)N1CCN(c2ccc(F)cc2)CC1 (stereo unspecified),1.29% (inactive)
12,O=C(Cn1nc(C(F)(F)F)c2c1CCCC2)Nc1ccc(Cl)cc1,-105% (active)
13,Cc1cc(C)c(NC(=O)CN2CCCCCC2)c(C)c1,-39.4% (inactive)
14,Cc1ccccc1CSCCNC(=O)c1ccc(Cl)c(S(=O)(=O)N2CCOCC2)c1,-33.1% (inactive)
15,COc1ccc(-c2noc(CSc3nc4ccc(C)cc4[nH]3)n2)cc1,-38.7% (inactive)
16,COc1ccc(-n2nnc(-c3nsc(NC(=O)c4ccc(C)c(C)c4)n3)c2C)cc1Cl,-9.03% (inactive)
17,COc1ccc(C(=O)NN2C(=O)C3C(c4ccccc4)C=CC(c4ccccc4)C3C2=O)cc1 (stereo unspecified),-63% (active)
18,COc1ccc(CCC(=O)Nc2ccc(Cl)c(S(=O)(=O)N3CCOCC3)c2)cc1OC,-69% (active)
19,CC(=O)Nc1cc(-c2ccc(N3CCN(C)CC3)cc2)cn2c(-c3cccc(C(=O)N(C)C)c3)cnc12,8.54% (inactive)
20,Cc1ccc2nc(CN3CCN(S(=O)(=O)c4ccc(C)c(C)c4)CC3)oc2c1,1.05% (inactive)
21,C[n+]1ccc(/C=C/c2c[nH]c3ccccc23)cc1,-99.1% (active)
22,O=C1N=C(N2CCOCC2)S/C1=C\C=C/c1ccccc1,-102% (active)

row,SMILES,"activity change, negative = inhibition"
1,Nc1ncnc2c1ncn2C1OC(CO)CC1O (stereo unspecified),8.48% (inactive)
2,CC1(C)C(=O)CCC2(C)C1=CCC1C2C(=O)CC2(C)C1CCC2(O)C(=O)CO (stereo unspecified),-4.43% (inactive)
3,CCOc1ccc(N(Cc2ccccc2)C(=O)c2nc(S(C)(=O)=O)ncc2Cl)cc1,-101% (active)
4,CCOC(=O)c1ccn(S(=O)(=O)c2ccc(C)cc2)c1-c1ccccc1,-18.7% (inactive)
5,O=C(Nc1ccc(OC(F)(F)F)cc1)c1ccc2c(c1)no[n+]2[O-],-88.8% (active)
6,COc1ccccc1CC(=O)Nc1ccc(S(=O)(=O)N2CCCC2)cc1,-14.7% (inactive)
7,CC(=O)c1cc(C#N)c(N2CC(C)OC(C)C2)nc1C (stereo unspecified),-16.2% (inactive)
8,COc1ccc(CNc2nc(-c3ccc(Cl)cc3)nn2C(=O)c2ccccc2)cc1,1.03% (inactive)
9,O=S(=O)(Nc1ncnc2sccc12)c1cccc(F)c1,30.2% (inactive)
10,CCOc1cc(/C=N/NC(=O)c2cccc(S(=O)(=O)N3CCOCC3)c2)ccc1OCC(=O)N(C)C,-10.8% (inactive)
11,CC(=O)Nc1ccc(NC(=O)CC2CCCC2)cc1,-33.3% (inactive)
12,CCOC(=O)C1CCCN(CC(=O)Nc2cc(C)c3c(=O)oc4ccccc4c3n2)C1 (stereo unspecified),17.3% (inactive)
13,COc1ccc(CCNC(=O)c2nnc(CS(=O)(=O)c3ccccc3)o2)cc1OC,-33.4% (inactive)
14,O=C(CSc1nc(C2CC2)nc2ccccc12)Nc1ccc2c(c1)OCCO2,-71.4% (active)
15,CCOc1ccc(CCNC(=O)c2cc3c(=O)n(C)c4ccccc4c3n2C)cc1,-15.3% (inactive)
16,Cc1n[nH]c(C)c1S(=O)(=O)N1CCCC(C(=O)NCC2COc3ccccc3O2)C1 (stereo unspecified),-37.1% (inactive)
17,CC(=O)N1c2ccc(S(=O)(=O)N3CCCC(C(=O)Nc4cccc(F)c4)C3)cc2CC1C (stereo unspecified),-31.3% (inactive)
18,COc1ccc(S(=O)(=O)N2CCOCC2)cc1NC(=O)CSc1cc(C)ccc1C,-10.1% (inactive)
19,Cc1cc(C)c2nc(SCC(=O)N(C)C3CCS(=O)(=O)C3)cc(C)c2c1 (stereo unspecified),25.8% (inactive)
20,CCCn1c(N)c(C(=O)CSc2nnc(Cc3cccs3)n2C2CC2)c(=O)[nH]c1=O,-9.71% (inactive)
21,COc1ccc(CC(=O)Nc2ccc(-c3nnc(-c4ccc(C)cc4)o3)cc2)cc1,-63.2% (active)
22,Nc1ccc(-c2sc(N)nc2-c2ccccc2)cc1,-103% (active)

row,SMILES,"activity change, negative = inhibition"
1,O=C(CSc1ncnc2sccc12)NC1CCS(=O)(=O)C1 (stereo unspecified),-22.5% (inactive)
2,N#CCC(=O)NC(=O)NCC1CC1,-12.8% (inactive)
3,Cc1ccc2nc(CNC(=O)c3ccccc3)[nH]c2c1,61% (inactive)
4,Cc1cc(C)c2oc(C(=O)Nc3c(C(=O)Nc4ccccc4)oc4ccccc34)cc(=O)c2c1,8.41% (inactive)
5,COc1cccc(C(=O)N2CCCC(CCC(=O)NCc3ccc(F)c(F)c3)C2)c1 (stereo unspecified),34.9% (inactive)
6,COc1ccc(Cl)cc1NC(=O)CCn1c(=O)c2cccn2c2ccccc21,4.3% (inactive)
7,COc1ccccc1-c1nnc(SCC(N)=O)o1,64.6% (inactive)
8,CCNC(=O)COC(=O)CCNC(=O)c1cccc(C)c1,-28.9% (inactive)
9,O=C(N/N=C/C=C/c1ccccc1)C1CC1(c1ccccc1)c1ccccc1 (stereo unspecified),-22.7% (inactive)
10,O=C(CCNC(=O)c1ccccc1)NN=Cc1ccc(Br)o1,-13.4% (inactive)
11,CCOc1ccc(CNC(=O)c2cc(-c3ccc(Cl)s3)nc3ccccc23)cc1,1.58% (inactive)
12,CC(C)(C)N1C(=O)c2c(C(=O)OCc3ccccc3)[nH]c(-c3ccccc3)c2C1=O,-12.2% (inactive)
13,CCN(CC)c1ccc(NS(=O)(=O)c2cc(-c3cc(C)no3)ccc2C)c(C)c1,0% (inactive)
14,CCN(CCCNC(=O)Cn1ncc2c3ccccc3n(C)c2c1=O)Cc1ccccc1,-7.87% (inactive)
15,COc1ccc(-c2cc(C(F)(F)F)n3nc(-c4ccccc4)cc3n2)cc1OC,-15.9% (inactive)
16,Cc1ccc(C(=O)NC(=S)Nc2ccc(N3CCOCC3)cc2)cc1,-103% (active)
17,Cc1ccc(C)c(NC(=O)Cn2ccn(-c3ccc(F)cc3)c(=O)c2=O)c1,-35.9% (inactive)
18,COc1cc(-c2nnn(CC(=O)NCc3ccccc3)n2)cc(OC)c1OC,5.2% (inactive) and 12.4% (inactive)
19,Cc1ccc(-n2c3nc(=O)[nH]c(=O)c-3cc3c(Cl)cccc32)cc1,-14.6% (inactive)
20,CC(=O)CC[C@@H](C)O[C@@H]1OC(C)[C@H](O)CC1O (stereo partly specified),-66.6% (active)
21,COC(=O)c1ccc2c(c1)N(CC(=O)Nc1ccc(C)c(C)c1)C(=O)c1ccccc1S2,6.12% (inactive)
22,O=C(NC1CC(=O)N(c2ccc(Cl)cc2)C1)C1CCCC1 (stereo unspecified),16.2% (inactive)

row,SMILES,"activity change, negative = inhibition"
1,Cc1ccccc1Nc1c([N+](=O)[O-])ccc2nonc12,-2.44% (inactive)
2,COc1ccc(OCc2n[nH]c(=S)n2N)cc1,39.1% (inactive)
3,COC(=O)c1cc(S(=O)(=O)N2CCN(c3cc(Cl)ccc3C)CC2)c[nH]1,-37% (inactive)
4,Nc1ncnc(Nc2cccc(Cl)c2Cl)n1,8.97% (inactive)
5,Cc1cc(C)n(CCC(=O)N2CCN(S(=O)(=O)c3ccc(C)c(C)c3)CC2)n1,-15.9% (inactive)
6,COc1ccccc1N1CCN(C(=O)c2ccc(Cl)c(S(=O)(=O)N3CCCC3)c2)CC1,-64.9% (active)
7,CCOc1ccc(Nc2oc(/C=C/c3ccc(F)cc3)nc2C#N)cc1,11.4% (inactive)
8,C=CCN(c1ccc(C(=O)Nc2cc(C)cc(C)c2)cc1)S(C)(=O)=O,-28.7% (inactive)
9,Cc1ccc(C)c(Oc2c(C(F)(F)F)oc3c(CN4CCN(C)CC4)c(O)ccc3c2=O)c1,-2.3% (inactive)
10,Cc1ccc(NC2=NC(c3ccccc3)n3c(nc(C)cc3=O)N2)cc1 (stereo unspecified),-12% (inactive)
11,CC(NC(=O)COc1cccnc1[N+](=O)[O-])c1ccc(Cl)cc1Cl (stereo unspecified),-23.4% (inactive)
12,O=C(NCc1ccc(Cl)cc1)c1ccc2c(c1)nnn2C1CCCC1,-1.14% (inactive)
13,CC(C)Nc1ncnc2c1ncn2[C@H]1CN(Cc2ccncc2)C[C@@H](CO)O1,23.6% (inactive)
14,c1coc(CNc2ncnc3ccccc23)c1,-64.6% (active)
15,Cn1c(=O)c2c(nc(NCCc3ccccc3)n2Cc2ccccc2)n(C)c1=O,-84.2% (active)
16,CCOC(=O)N1CCN(C(=O)C2CCN(S(=O)(=O)c3cc(Cl)ccc3OCC)CC2)CC1,-87% (active)
17,Cc1[nH]c2ccccc2c1/C=C(/C#N)C(=O)NC(C)C,-36.7% (inactive)
18,CCc1ccc(Nc2n[n+](-c3ccccc3)c(-c3cccc(Cl)c3Cl)s2)cc1,-69.1% (active)
19,CC(=O)N1CCCc2cc(S(=O)(=O)N3CCC(C(=O)NCc4ccc(F)cc4)CC3)ccc21,7.04% (inactive)
20,CCc1c(C)nc2ncnn2c1N1CCC(C(=O)NCc2ccc3c(c2)OCO3)CC1,-29.2% (inactive)
